Test [1] in a line: qHTS for identification of novel therapeutic agents for treatment of microphthalmiaassociated transcription factor (MiT) renal cell carcinoma (RCC) (AID 1963991). As to conditions: CellTiter-Glo, 48 h, stronger effect = lower value. The gist of the method:
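Three TFE3-fusion RCC cell lines (UOK109, UOK124, UOK145), 500 cells/well, were exposed to the 1912-compound MIPE 4.0 library for 48 hours at 37 C. Viability was read by CellTiter-Glo luminescence, normalised to DMSO (100%) and empty wells (0%), with 11-concentration curve fits.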
In general terms: Quantitative high-throughput screening tests each substance at several concentrations.

Test [2] in a line: qHTS profiling for inhibitors of Plasmodium falciparum proliferation (AID 504749). Also: nearly all actives have a fitted effect of over 60% in size. Also: potency is read from the fitted curve at half-maximal effect.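 As to activity, negative = inhibition: 0% = DMSO vehicle and full inhibition = artemisinin control.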 As to conditions: P. falciparum in erythrocytes, SYBR Green DNA, 72 h, at 28.7 µM (top of the series). Summed up: (§1)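 Three-day growth assay of blood-stage parasites in erythrocytes (0.3% parasitemia, 2.5% hematocrit) at 37 C, 5% CO2, quantified by SYBR Green DNA staining after overnight detergent lysis.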

Test [3] deals with 3D7. The test is described as above. As to conditions: P. falciparum in erythrocytes, SYBR Green DNA, 72 h; series mostly up to 28.7 µM. The gist of the method: as §1
Test [4] deals with 7G8. Described as above. As to conditions: P. falciparum in erythrocytes, SYBR Green DNA, 72 h; series mostly up to 28.7 µM. Summed up:
as §1

The test system of test [5] is AA1029. Described as above. As to conditions: P. falciparum in erythrocytes, SYBR Green DNA, 72 h; series mostly up to 28.7 µM. Summed up:
as §1

Test [6] relates to AS120. The description is as above. As to conditions: P. falciparum in erythrocytes, SYBR Green DNA, 72 h; series mostly up to 28.7 µM. Summed up: as §1
Test [7] deals with ATS189. The description is as above. As to conditions: P. falciparum in erythrocytes, SYBR Green DNA, 72 h; series mostly up to 28.7 µM. Summed up:
as §1

Test [8] concerns ATS95. Described as above. As to conditions: P. falciparum in erythrocytes, SYBR Green DNA, 72 h; series mostly up to 28.7 µM. Summed up: as §1
Test [9] deals with C2A. The description is as above. As to conditions: P. falciparum in erythrocytes, SYBR Green DNA, 72 h; series mostly up to 28.7 µM. The gist of the method: as §1
The subject of test [10] is CP185. The test is described as above. As to conditions: P. falciparum in erythrocytes, SYBR Green DNA, 72 h; series mostly up to 28.7 µM. Summed up:
as §1

In test [11] the test system is CP191. The description is as above. As to conditions: P. falciparum in erythrocytes, SYBR Green DNA, 72 h; series mostly up to 28.7 µM. Summed up: as §1
The subject of test [12] is CP192. The description is as above. As to conditions: P. falciparum in erythrocytes, SYBR Green DNA, 72 h; series mostly up to 28.7 µM. Summed up: as §1
Test [13] concerns CP194. Described as above. As to conditions: P. falciparum in erythrocytes, SYBR Green DNA, 72 h; series mostly up to 28.7 µM. Summed up:
as §1

For test [14], the system named is CP201. The test is described as above. As to conditions: P. falciparum in erythrocytes, SYBR Green DNA, 72 h; series mostly up to 28.7 µM. The gist of the method:
as §1

Test [15] relates to CP203. The description is as above. As to conditions: P. falciparum in erythrocytes, SYBR Green DNA, 72 h; series mostly up to 28.7 µM. Summed up:
as §1

The subject of test [16] is CP211. The description is as above. As to conditions: P. falciparum in erythrocytes, SYBR Green DNA, 72 h; series mostly up to 28.7 µM. The gist of the method: as §1
Test [17] deals with CP215. The test is described as above. As to conditions: P. falciparum in erythrocytes, SYBR Green DNA, 72 h; series mostly up to 28.7 µM. Summed up:
as §1

The subject of test [18] is CP217. The test is described as above. As to conditions: P. falciparum in erythrocytes, SYBR Green DNA, 72 h; series mostly up to 28.7 µM. The gist of the method: as §1
Test [19] has as its system CP237. The description is as above. As to conditions: P. falciparum in erythrocytes, SYBR Green DNA, 72 h; series mostly up to 28.7 µM. Summed up:
as §1

The test system of test [20] is CP238. The description is as above. As to conditions: P. falciparum in erythrocytes, SYBR Green DNA, 72 h; series mostly up to 28.7 µM. The gist of the method: as §1
[21] abbreviates: TFE3-RCC UOK109 viability, measured here: UOK109 Z-AUC.
[22] abbreviates: TFE3-RCC viability, measured here: UOK124 Z-AUC.
The mark [23] stands for this setting: TFE3-RCC viability, measured here: UOK145 Z-AUC.

Records with an inconclusive call do not appear. Active and inactive are the calls of the source. Calls follow the shape of the dose curve; as a rule, active = well fitted inhibition curve with a large enough effect; inconclusive = small, poorly fitted or top-dose-only effect; inactive = flat fitted curve, though single readings scatter.

On to `Nc1ccc(S(N)(=O)=O)cc1`, for which the z-score in [1] (setting [21]) stood at 1.06; in test [1] (setting [22]) it was 0.709; in test [1] (setting [23]), 1.29. Also, the activity, negative = inhibition in [2] (parasite line A) is 13.4% (inactive); in [2] (parasite line B), 14.6% (inactive). In addition, the Potency result in test [3], in test [4], in [5], in test [6], in [7] and in [8] was “inactive” in each case. In addition, the Potency entry in test [9], in test [10], in test [11], in test [12], in test [13] and in test [14] was “inactive” each time. Besides, the Potency result in test [15], in [16], in [17], in [18], in [19] and in [20] was “inactive” each time.
Turning to `O=P(O)(O)C(O)(Cn1ccnc1)P(=O)(O)O`, the z-score was 0.735 in test [1] (setting [21]), 1.17 in test [1] (setting [22]) and 1.01 in test [1] (setting [23]). The activity, negative = inhibition in [2] (parasite line A) was 8.24% (inactive); in [2] (parasite line B), -1.43% (inactive). The Potency result in [3], in [4], in test [5], in [6], in test [7] and in [8] was “inactive” each time. The Potency entry in test [9], in test [10], in test [11], in [12], in test [13] and in [14] was “inactive” each time. The Potency entry in [16], in test [17], in [18], in [19] and in test [20] was “inactive” each time.
On to `N[C@@H](Cc1cc(I)c(Oc2cc(I)c(O)c(I)c2)c(I)c1)C(=O)O`, for which the figures for the z-score in test [1] (setting [21]), in test [1] (setting [22]) and in [1] (setting [23]) were 0.737, 0.682 and 0.762, respectively. The figures for the activity, negative = inhibition in test [2] (parasite line A) and in test [2] (parasite line B) were -3.11% (inactive) and -2.18% (inactive), respectively. The Potency entry in test [3], in test [4], in test [5], in [6], in test [7] and in test [8] was “inactive” throughout. Also, the Potency entry in test [9], in test [10], in test [11], in [12], in test [13] and in [14] was “inactive” in each case. Besides, the Potency result in [15], in [16], in test [17], in test [18], in test [19] and in [20] was “inactive” in each case.
As to `C[C@H](Cn1cnc2c(N)ncnc21)OCP(=O)(O)O`, the z-score turned out to be 0.368 in test [1] (setting [21]), 0.295 in test [1] (setting [22]) and 0.62 in test [1] (setting [23]). Moreover, the results for the activity, negative = inhibition in test [2] (parasite line A) and in test [2] (parasite line B) were 2.65% (inactive) and 3.87% (inactive), respectively. Moreover, the Potency result in test [3], in [4], in test [5], in [6], in test [7] and in test [8] was “inactive” each time. For the same compound, the Potency entry in [9], in test [10], in test [11], in test [12], in [13] and in test [14] was “inactive” throughout. In addition, the Potency result in test [15], in test [16], in test [17], in test [18], in test [19] and in [20] was “inactive” throughout.
With `O=C(OC1C[C@H]2CC[C@@H](C1)[N+]21CCCC1)C(O)(c1ccccc1)c1ccccc1` (stereo partly specified), the z-score was determined as 0.286 in test [1] (setting [21]), 0.765 in test [1] (setting [22]) and 0.653 in test [1] (setting [23]). The Potency in test [4] is 6.31 µM (active); in test [5] it was 2.51 µM (active); in test [9], 5.01 µM (active); in test [10], 2.82 µM (active); in test [12], 3.79 µM (active); in test [16], 1.9 µM (active). In test [20], the Potency is 3.55 µM (active).

For the origin of these results see PubChem BioAssay (NCATS).
